Assay outcomes (PubChem BioAssay)
In the library only some 1.5% were active in any assay of this set; here they are far more common.
NTR1 agonist = agonists of human NTR1, primary screen, imaging, U2OS cells, beta-arrestin-GFP, high content. NTR1-U2OS beta-arrestin-GFP spot imaging, agonist mode. activation, % at 20 µM. 330,000 compounds, 0.17% hits. AID 493036, 2011;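 active means activation at or above 40% of the spot to cytoplasm intensity ratio, with at least 20 cells analyzed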;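 further: 0% = DMSO without peptide and 100% = 100 nM NTR1 peptide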
TLR9-MyD88 block = inhibitors of TLR9-MyD88 association in cells, primary screen, cell-based, CHO, BLA complementation, fluorescence. CCF4 FRET ratio. inhibition, % at 4.98 µM. 340,000 compounds, 0.21% hits. AID 504734, 2011. Toll-like receptor 9 (Homo sapiens) + Myeloid differentiation primary response protein …;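 active means inhibition above the mean over all tested compounds plus 3 SD, cut at about 21% in these data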;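 further: 0% = DMSO only wells and 100% = clavulanate BLA inhibitor control wells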
TLR4 MyD88 comp = inhibitors of TLR4-MyD88 association in cells, primary screen, cell-based, HeLa CL3-4, BLA complementation, FRET ratio; 200,000 compounds, 0.18% hits; Toll-like receptor 4 (Homo sapiens) + Myeloid differentiation primary response protein …; HeLa CL3-4 TLR4/MyD88 BLA complementation; AID 861, 2007; inhibition, % at 8.4 µM; in the data active means inhibition above about 25%;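 further: 0% = vehicle and 100% = reference inhibitor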
NOD2-RIPK2 inh = NOD2-RIPK2 binding disruptors in cells, primary screen, fluorescence, CHO cells, BLA complementation; 360,000 compounds, 0.38% hits; inhibition, % at 4.98 µM; Receptor-interacting serine/threonine-protein kinase 2 (Homo sapiens), O43353; CCF4 ratio; in the data active means inhibition above about 21%;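 further: 0% = vehicle only and 100% = reference blocker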
Target sequence (O43353 whole entry, looked up): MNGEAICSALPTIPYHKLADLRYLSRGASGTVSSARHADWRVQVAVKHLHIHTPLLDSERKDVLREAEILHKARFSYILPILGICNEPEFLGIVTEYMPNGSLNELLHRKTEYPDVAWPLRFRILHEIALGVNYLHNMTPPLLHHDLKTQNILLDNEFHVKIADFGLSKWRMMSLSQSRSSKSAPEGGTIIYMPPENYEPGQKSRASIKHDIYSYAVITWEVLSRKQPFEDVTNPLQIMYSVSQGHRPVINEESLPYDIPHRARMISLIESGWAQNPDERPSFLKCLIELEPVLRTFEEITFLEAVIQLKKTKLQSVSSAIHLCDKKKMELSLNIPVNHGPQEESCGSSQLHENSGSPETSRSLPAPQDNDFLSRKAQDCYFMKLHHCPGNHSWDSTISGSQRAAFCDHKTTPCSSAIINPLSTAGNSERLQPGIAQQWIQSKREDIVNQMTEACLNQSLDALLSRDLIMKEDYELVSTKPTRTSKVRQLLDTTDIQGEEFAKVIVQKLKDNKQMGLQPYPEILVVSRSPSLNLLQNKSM
ABHD5 PLIN5 PPI = ABHD5-PLIN5 interaction inhibitors, primary screen, cell lysate, split luciferase complementation, luminescence. Perilipin-5 (Homo sapiens) + 1-acylglycerol-3-phosphate O-acyltransferase ABHD5 (Homo …. Split G. princeps luciferase complementation, 4 h. inhibition, % at 4 µM. 360,000 compounds, 0.78% hits. AID 602281, 2012;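 active means inhibition above the mean inhibition across every tested compound plus 3 SD, cut at about 22% in these data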;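 further: 0% = DMSO only wells and the 100% control is not disclosed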
Beta2AR agonist = beta2AR agonists driving receptor internalization, primary screen, cell-based, FAP fluorogen, flow cytometry; Beta-2 adrenergic receptor (Homo sapiens), P07550; Am2.2-beta2AR cells; response, % (no concentration beside the values); 340,000 compounds, 0.43% hits; AID 504454, 2011;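 active means response above a set limit, near 3 SD of response in nonfluorescent compounds, cut at about 42% in these data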
Beta2AR ag CP1 = beta2AR agonists via receptor internalization, confirmation, cell-based, FAP fluorogen, flow cytometry, single point, cherry pick 1 | percent response (surface receptor), % at 10 µM | Am2.2-beta2AR cells, FAP surface receptor; hits give low values | shares compounds with Beta2AR agonist | 1,100 compounds, 25% hits;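 active means surface receptor percent response at or below 58%, roughly 3 SD from nonfluorescent compounds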
FAP fluor counter = flagged in Am2.2 fluorescence counterscreen for beta-2AR agonists; 1,100 tested, under 10 active; calls only at 10 µM; Am2.2 cells, FAP fluorogen flow cytometry; hits give low values; shares compounds with Beta2AR agonist;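 active means percent response below a set limit in fluorescence channel 1 and below 50% in channel 8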
TLR9-MyD88 conf = TLR9-MyD88 association inhibitors, retest, confirmation, cell-based, CHO, BLA complementation, fluorescence, triplicate; shares compounds with TLR9-MyD88 block; CCF4 FRET ratio; inhibition, % at 4.98 µM; 680 compounds, 51% hits; AID 540250, 2011;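 active means mean inhibition across three repeats above about 21% taken from the earlier screen, limit read from the data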;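 further: blue over green emission ratio reports constitutive TLR9 MyD88 association via BLA complementation; 0% = DMSO vehicle wells and 100% = clavulanate BLA inhibitor wells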
BLA counter-1 = beta-lactamase reporter inhibitors in CHO cells, artefact control for TLR9-MyD88 binding inhibitor project, cell-based, fluorescence; shares compounds with TLR9-MyD88 block; CHO-BLA cells, CCF4 FRET ratio, BLA reporter; inhibition, % at 4.98 µM; 680 compounds, 7% hits;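 active means mean inhibition above a 50% cutoff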;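 further: counterscreen of TLR9-MyD88 hits on CMV-driven BLA in CHO-K1 cells; 0% = DMSO alone and 100% = clavulanate blocking BLA; higher means less blue over green ratio so more BLA blockade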
TLR9 CHO cytotox = CHO cell viability loss – luminescence, single concentration, cytotoxicity control for TLR9-MyD88 binding inhibitor project; shares compounds with TLR9-MyD88 block; TLR9-MyD88 CHO cells cytotoxicity; inhibition, % at 4.98 µM; 680 compounds, 39% hits; AID 588336, 2011; in the data active means inhibition above about 11%
ABHD5 PLIN5 conf = ABHD5-PLIN5 interaction inhibitors, confirmation, biochemical, luminescence. shares compounds with ABHD5 PLIN5 PPI. inhibition, % at 4 µM. AID 651612, 2012. 2,200 compounds, 67% hits; in the data active means inhibition above about 23%;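 further: 0% = DMSO vehicle wells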
HNF4 split-luc = HNF4 dimerization inhibitors, counter-screen for ABHD5-PLIN5 interaction inhibitor project, biochemical, split-luciferase complementation, luminescence; shares compounds with ABHD5 PLIN5 PPI; inhibition, % at 4 µM; 2,200 compounds, 77% hits;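 active means mean inhibition across replicate wells exceeding the computed hit threshold, cut at about 13% in these data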;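 further: light from luciferase halves that rejoin when HNF4 fusion proteins dimerize; 0% = DMSO only wells and the 100% control is not given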
NOD2-RIPK2 conf = NOD2-RIPK2 binding disruptors, retest, confirmation, fluorescence, CHO cells, BLA complementation, triplicate. 1,200 compounds, 70% hits. inhibition, % at 4.98 µM. AID 624370, 2012. CCF4 FRET. shares compounds with NOD2-RIPK2 inh;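 active means mean inhibition across replicates above a set limit taken from the earlier primary screen, cut at about 21% in these data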;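 further: 0% = DMSO-only wells and the high end = clavulanate BLA-blocked wells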
BLA counter-2 = NOD2-RIPK2 counterscreen BLA reporter activity; shares compounds with NOD2-RIPK2 inh; CHO BLA reporter, CCF4 FRET ratio; inhibition, % at 4.98 µM; 1,200 compounds, 57% hits;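 active means mean inhibition above the low-control mean inhibition plus three low-control SD, cut at about 11% in these data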;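 further: 0% = DMSO only wells and 100% = clavulanate high control wells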
Starred values were filed as active, the others as inactive; i = inactive; . = no result given; + = active, no number.

SMILES | NTR1 agonist | TLR9-MyD88 block | TLR4 MyD88 comp | NOD2-RIPK2 inh | ABHD5 PLIN5 PPI | Beta2AR agonist | ABHD5 PLIN5 conf | HNF4 split-luc | others
Brc1ccc2c(c1)C(OC1CN3CCC1CC3)c1ccccc1CS2 (configuration not stated) | 10 | -14 | 3 | -2 | 29* | 50* | 11 | 12* | Beta2AR ag CP1=77;FAP fluor counter=i
COc1ccccc1-n1c(-c2ccccc2Cl)nc2ccccc2c1=O | -2 | -6 | . | -3 | -3 | -10 | . | .
CCCCCCn1c(O)c(C=Nc2c(C)n(C)n(-c3ccccc3)c2=O)c(=O)[nH]c1=O | -1 | -7 | 9 | -13 | -12 | 48* | . | . | Beta2AR ag CP1=48*;FAP fluor counter=i
O=C(O)CCn1cc(C=C2C(=O)NC(=S)NC2=O)c(-c2ccccc2)n1 | 0 | 8 | 7 | -1 | 7 | -1 | . | .
O=C(O)c1ccc(-n2c(O)c(/C=C3\C=Nc4ccccc43)c(=O)[nH]c2=O)cc1 | -1 | -4 | . | -4 | 29* | -1 | 32* | 54*
CC(NCc1ccccc1C(F)(F)F)C(O)c1ccccc1 (configuration not stated) | -1 | 0 | -18 | -8 | -4 | -2 | . | . | Beta2AR ag CP1=102;FAP fluor counter=i
Nc1cc(Cl)c2nonc2c1[N+](=O)[O-] | . | 52* | 16 | 74* | 20 | 73* | . | . | TLR9-MyD88 conf=48*;BLA counter-1=36;TLR9 CHO cytotox=97*;NOD2-RIPK2 conf=76*;BLA counter-2=21*
O[C@@H]1CCCC[C@H]1N1CCC(c2ccccc2)CC1 | -2 | 7 | -3 | -11 | 1 | -10 | . | .
COc1ccc(CC2NCC(O)C2OC(C)=O)cc1 (configuration not stated) | . | 2 | . | 35* | -7 | 110* | . | . | Beta2AR ag CP1=20*;FAP fluor counter=+;NOD2-RIPK2 conf=32*;BLA counter-2=-3
O=C1NC(=O)N(c2ccccc2)C(=O)/C1=C/c1ccoc1 | 4 | -2 | -5 | -2 | 4 | 5 | . | .
C#C[C@@]1(O)CCC2C3CCC4=C/C(=N/OCC(=O)NC(CCC(N)=O)C(=O)O)CC[C@]4(C)C3CC[C@@]21C (some centres not stated) | 0 | -7 | . | -7 | 6 | -4 | . | .
O=c1[nH]c2ccccc2n1C1CCN(C(CCc2ccccc2)c2nnnn2-c2ccc3c(c2)OCCO3)CC1 (configuration not stated) | . | . | . | -6 | 14 | . | . | .
C=C1C(=O)O[C@@H]2C[C@@H](C)[C@@H]3C=CC(=O)[C@@]3(C)[C@@H](O)[C@H]12 | 4 | 11 | . | 8 | 82* | 40 | 91* | 90*
CC(NCc1ccc(Cl)c(Cl)c1)C(O)c1ccccc1 (configuration not stated) | -2 | -8 | -3 | 5 | 6 | 4 | . | . | Beta2AR ag CP1=85;FAP fluor counter=i
CCOC(=O)C1C(OC(=O)c2ccccc2)CC2CCC1N2C (configuration not stated) | . | -29 | . | -4 | 26* | 2 | 35* | 1
CC1=NCCc2c1[nH]c1cc(O)ccc21 | -4 | 32* | . | 54* | 5 | -18 | . | . | TLR9-MyD88 conf=26*;BLA counter-1=26;TLR9 CHO cytotox=-6;NOD2-RIPK2 conf=49*;BLA counter-2=51*
Cc1cccc2c1=NC(=O)/C(=C/c1c(O)[nH]c(=O)[nH]c1=O)C=2 | -1 | 2 | 11 | -9 | 0 | 5 | . | .
OC12ONC(c3ccccn3)C1N1CCC2CC1 (configuration not stated) | -1 | 6 | 15 | 9 | 52* | 8 | 2 | 25* | Beta2AR ag CP1=83;FAP fluor counter=i
CCN1/C(=C\C=C\C2=[N+](CC)c3ccccc3C2(C)C)C(C)(C)c2ccccc21 | -5 | -24 | 0 | 9 | 46* | -566 | . | .
Cn1cccc1/C=C1/C(=O)NC(=O)N(C(C)(C)C)C1=O | 2 | 4 | . | 12 | 10 | -20 | . | .
CCC(=NCCOc1ccc(Cl)cc1)c1c(O)n(C)c(=O)n(C)c1=O | 5 | 0 | -5 | 12 | -3 | 12 | . | .
COc1cc(/C=C(/C)[N+](=O)[O-])ccc1OCc1ccccc1Cl | 39 | 34* | 17 | 81* | 90* | 48* | . | . | TLR9-MyD88 conf=34*;BLA counter-1=9;TLR9 CHO cytotox=99*
Cc1cccc(C)c1N1CCN(c2c(C)cccc2C)CC1 | 1 | -13 | . | 1 | -4 | -1 | . | .
O=C(NC1CCCCC1)Oc1cc2oc(=O)sc2cc1Cl | 3 | 2 | . | 0 | 69* | 5 | -39 | 14*
COc1ccc(OC)c(C(O)C2CCCCN2)c1 (configuration not stated) | 0 | 3 | . | 4 | -1 | 2 | . | . | Beta2AR ag CP1=109;FAP fluor counter=i
CCC1(C)OC(c2ccccc2)=C/C(=C/C=C2C(=O)NC(=O)NC2=O)O1 (configuration not stated) | . | 33* | 16 | 12 | 14 | 0 | . | . | TLR9-MyD88 conf=25*;BLA counter-1=22;TLR9 CHO cytotox=3
CCCNC(=O)N1[C@H]2CC[C@@H]1C(C(=O)OC)=C(c1cc3ccccc3o1)C2 | -2 | -3 | . | 2 | -7 | -6 | . | .
